# Compound activity from PubChem.
# This is a sample that favours compounds with a hit; in the whole collection about 3% have one here.
# esBAF inh = inhibitors of esBAF chromatin remodeling in mouse ES cells; Bmi1-luciferase knock-in reporter, 24 h; 100% = twice the neutral-well signal; reporter increase, % at 12.5 µM; actives 2% (n = 350,000); in the data active means activation above about 40%; inconclusive means no clear call, values can overlap the other calls;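 further: 0% = median of the plate's neutral control wells and 100% = double that signal; a rise in the Bmi1 reporter signal indicates esBAF inhibition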
# MITF TRPM1 HTS = activators of MITF-driven TRPM1 promoter activity in SK-MEL-5 cells; activation, % at 12.5 µM; SK-MEL-5 TRPM1-promoter luciferase, 24 h; % of positive control, neutral wells = 0; actives 0.75% (n = 300,000);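 active means mean activation of at least 80% with every replicate also reaching 80%; inconclusive means mean reaches 80% but some replicate falls short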;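 further: 0% = neutral control wells and 100% = parthenolide positive control wells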
# Vif imaging = HIV Vif inhibition. HEK293T cells, Vif self-association by quenched fluorescence, imaging, 24 h. inhibition, % at 7.49 µM. AID 602346. actives 0.35% (n = 340,000); in the data active means inhibition above about 50%, passing the limit was not always enough; inconclusive means no clear call, values can overlap the other calls; inactive means below about 31%
# Wnt act = activates Wnt/beta-catenin signaling in a reporter cell assay; actives 1.2% (n = 300,000); activation, % at 9.35 µM; activator, plate reader; AID 743398; in the data active means activation above about 30%, passing the limit was not always enough; inconclusive means no clear call, values can overlap the other calls;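 further: 0% = neutral control wells and 100% = positive control wells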
# N-glyco inh = blocks N-linked glycosylation in D54 reporter cells; D54 ERlucT glycosylation luciferase reporter, 24 h; percent of 100 nM tunicamycin response; reporter increase, % at 12.5 µM; actives 0.23% (n = 360,000);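 active means mean luciferase reporter signal, scaled so untreated is 0 and the glycosylation-blocking control 100, at or above a set limit in every replicate; inconclusive means mean reaches the limit but not every replicate does; inactive means mean below the limit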;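 further: luciferase carries N-glycosylation sites so blocking glycosylation raises the light; 0% = median of neutral control wells and 100% = median of 100 nM tunicamycin wells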
# PfHsp90 set2 = inhibits growth of yeast expressing Plasmodium falciparum Hsp90. S. cerevisiae expressing PfHsp90, BacTiter-Glo ATP, 48 h; yeast lacking PDR1 and PDR3 efflux regulators. inhibition, % at 9.4 µM. actives 0.32% (n = 310,000). AID 504621;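 active means every replicate shows inhibition above about 80%, whatever the replicate mean, limit read from the data; inconclusive means mean inhibition reaches the set limit but some replicate falls short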;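 further: 0% = DMSO neutral controls and 100% = 20 µM radicicol positive controls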
# The depositor's hits bear a star; i = inactive; ? = inconclusive; · = no result shown.
SMILES,esBAF inh,MITF TRPM1 HTS,Vif imaging,Wnt act,N-glyco inh,PfHsp90 set2
c1ccc(-c2nc3ccccn3c2-c2ccccc2)cc1,·,-3.7,-7.4,42.6*,-0.8,-5.6
CCC1(c2ccccc2)NC(=S)N(c2ccc(C)cc2)N1 (stereo unspecified),44.9*,13.5,-1.7,2.1,0.2,1.9
Cc1ccc(-c2cc(-c3ccccc3)no2)cc1,11.7,40.5,-3.3,24.0,-18.9,-21.6
COc1cccc(-n2nnnc2SCC(=O)NCCc2ccc(OC)c(OC)c2)c1,·,11.2,-0.8,-0.8,0.1,7.3
COc1ccc2oc(=O)c(-c3nc4ccccc4o3)cc2c1,·,43.2,1.8,103.1*,-2.2,-10.8
CCc1cc(=O)[nH]c(SCCc2ccccc2)n1,3.8,-21.4,13.5,·,-0.2,-6.8
Cc1ccc(/C=C/C(=O)c2ccccc(=O)c2O)c(C)c1,·,-0.9,9.9,·,2.3,105.7*
CN(C)c1ccc(/C=N/c2cc(-c3ccccc3)nn2-c2ccccc2)cc1,62.1*,·,-3.0,21.2,2.3,·
C[C@H](CO)N1C[C@H](C)[C@H](CN(C)C(=O)Nc2ccc3c(c2)OCO3)OCc2ccccc2-c2c(n(C)c3ccccc23)C1=O,92.9*,·,·,·,·,·
COc1cc(/C=N/NC(=O)c2cccs2)ccc1OCc1ccccc1,29.1,·,-0.2,·,-1.1,9.5
C[C@@H]1CN([C@H](C)CO)C(=O)c2cc(NC(=O)Nc3ccc(C(F)(F)F)cc3)ccc2O[C@@H](C)CCCCO[C@H]1CN(C)S(=O)(=O)c1cccs1,-0.8,·,·,·,·,·
CCCCN1C(=O)C(=O)N(CC(=O)Nc2ccccc2C(=O)OCC)C1=O,·,-1.1,·,1.3,·,3.5
CN(c1ccc(C(=O)COC(=O)C2CC2)cc1)S(C)(=O)=O,3.4,83.2*,2.0,13.7,-0.4,14.3
CCC(=O)NC(c1ccccc1)c1nc2ccccc2[nH]1 (stereo unspecified),48.6*,44.2,-11.0,·,0.7,-3.5
O=c1c2ccccc2oc2ccc(Oc3ccccc3)cc12,31.0,?,-12.0,53.7*,-6.4,-19.3
Oc1ccccc1C1SC(c2ccccc2O)SC(c2ccccc2O)S1 (stereo unspecified),1.7,-40.5,59.5*,0.2,-2.8,·
O=C(CSc1nnc(-c2ccco2)o1)NC1CCCCC1,1.6,·,2.9,-4.7,0.7,·
Cc1onc(-c2c(Cl)cccc2Cl)c1C(=O)Nc1ccc2c(c1)OCCO2,1.8,-7.8,17.3,·,-3.2,16.6
CCCN1CCC(=O)N([C@H](CSc2ccc(Br)cc2)c2ccccc2)CC1,51.2*,88.5*,-3.4,20.4,-8.0,·
c1ccc(Nc2nnc(-c3cccc4ccccc34)o2)cc1,·,·,-9.7,38.0*,-2.2,·
COC(=O)C(Cc1c[nH]c2ccccc12)NC(=O)c1ccccc1Br (stereo unspecified),53.0*,·,2.0,15.7,1.3,8.8
Cc1ccc(NC(=O)c2ccc(NC(=O)c3ccccc3)cc2)cc1C,0.6,-21.4,-20.2,0.6,-5.2,17.6
COC(=O)c1ccc(CSc2nc(-c3ccccc3)cs2)o1,31.1,52.8,6.2,0.6,0.6,3.2
Cc1ccc2c(c1)[C@H]1[C@H](CO2)[C@H](c2ccccc2)[C@]2(C)C(=O)Nc3ccc(Br)cc3C(=O)N12,-2.4,-5.7,·,-7.1,30.4*,-97.8
CC(=O)N(c1ccccc1C)C1CCCC1,-0.3,16.7,-17.8,-1.1,1.1,-1.2
SMILES,esBAF inh,MITF TRPM1 HTS,Vif imaging,Wnt act,N-glyco inh,PfHsp90 set2
N#Cc1cc2nc(O)c(O)nc2cc1[N+](=O)[O-],-0.4,-6.6,51.1*,0.1,0.5,8.4
CCS/C(N)=N/N=C/c1cc(C)ccc1O,·,57.8,7.4,·,-7.0,-2.0
Cc1ccc(C)c(N(CC(=O)N(C)C)S(C)(=O)=O)c1,-1.6,4.5,28.6,·,3.3,-6.8
Cc1c(Cl)cccc1NC(=O)c1cccc(OC(F)F)c1,50.2*,11.3,12.0,7.0,-2.3,15.8
Cc1cc(O)c(C(=O)/C=C/c2ccc(C(C)C)cc2)c(=O)o1,24.0,8.9,-2.8,39.3*,-6.9,-2.1
O=c1c2ccccc2sn1-c1ccccc1,-0.6,4.0,-18.4,0.0,2.8,87.9*
CC(=O)Nc1cc(C(=O)N2CCc3ccccc3C2)ccc1Sc1ccc(C)cc1,·,-8.8,1.5,·,-1.0,-6.0
O=C(N/N=C/c1cn(-c2ccccc2)nc1-c1cc2ccccc2o1)c1cccnc1,·,6.6,-1.1,73.3*,1.0,-8.4
O=C(Nc1ccccc1Cl)c1cccs1,14.8,35.2,4.9,·,0.5,-23.0
O=C(c1cnn(-c2cccc(F)c2)c1)c1ccccc1O,·,45.6,10.8,37.3*,-4.7,-2.8
O=C(Cc1ccc(F)cc1)Nc1nc(-c2ccc(F)cc2)cs1,5.1,13.5,-15.6,1.2,1.4,-10.9
O=C(NCCN1CCOCC1)c1ccc(-c2ccccc2)cc1,3.7,18.8,-5.1,0.3,-0.1,-13.7
COc1cccc(-c2nnc(-c3ccc(C(F)(F)F)cc3)o2)c1OC,53.2*,·,7.3,·,0.6,18.0
CSc1ccc(-c2nnn(Cc3ccccn3)n2)cc1,51.0*,62.7,-4.0,-1.0,-1.4,13.4
O=C(Nc1ccc(CN2CCOCC2)cc1)c1ccc(Cl)cc1,44.4*,47.0,2.2,11.6,-2.7,-1.3
COC(=O)c1sc(NC(=O)COc2ccccc2)nc1C,-1.2,56.5,15.7,·,-0.3,7.0
O=C(CSc1cn(Cc2ccccc2)c2ccccc12)Nc1nccs1,73.4*,·,2.4,52.6*,-8.3,16.1
O=C(Cc1c(F)cccc1Cl)Nc1cc(S(=O)(=O)N2CCOCC2)ccc1N1CCCC1,-4.5,-6.1,25.2,-3.8,0.5,·
COc1ccccc1NC(=O)CN(c1ccc([N+](=O)[O-])cc1)S(=O)(=O)c1ccccc1,·,-1.0,4.4,-0.8,-0.3,-5.7
CC(C)(C)c1ccc(S(=O)(=O)NCC(=O)Nc2ccc(-c3nc4ccccc4s3)cc2)cc1,52.9*,57.7,-8.7,·,-0.6,-9.7
O=C(CNC(=O)c1cccs1)c1ccc(Cl)cc1,39.4,130.1*,8.4,5.3,-12.7,-15.1
CC1CCCCC1NC(=O)/C(C#N)=C/c1ccccc1F (stereo unspecified),2.7,-72.7,-5.0,-0.6,16.2,120.9*
Cc1ccc2cc3cc(C(=O)NCCC(C)C)oc3nc2c1,·,32.0,1.8,·,2.4,0.9
Cn1c(=O)c2cc(NC(=O)NCCc3cccs3)ccc2n1Cc1ccccc1,10.2,·,-11.3,-0.6,-4.5,·
CCc1nc2ccc(C(=O)N3CCN(C(C)=O)CC3)cn2c1N(CCC(C)C)CCN(C)C,3.6,·,4.9,-0.3,1.0,·
